Results from PubChem BioAssay AID1159580 (chemical genetic matrix, 2015).
Among all 5,500 compounds or so, about 2,000 (36%) were called active. Inconclusive results (about 18%) are left out. Rule as the data show it: active = normalized growth mostly below about 0.91 (no sharp cut-off); inconclusive = no clear call, values can overlap the other calls; inactive = mostly above about 0.92. The list shows a part of the results.

Assay: chemical genetic growth profiling, strain panel (AID 1159580);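 also: tested at 20 µM; growth read once vehicle control cultures reached saturation at 30 °C; 1 = growth at the plate median or of vehicle wells; lower values mean less growth of the strain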
Conditions: S. cerevisiae deletion strains, growth OD

Measured: normalized growth

C#CCCCCCCCCCCCC(=O)CC(O)COC(C)=O (centres undefined)
active: locus YAL013W, strain DEP1, hits give low values 0.909 | locus YCL029C, strain bik1, hits give low values 0.901 | locus YDL035C, strain GPR1, hits give low values 0.8 | locus YDL074C, strain BRE1, hits give low values 0.622 | locus YDL101C, strain DUN1, hits give low values 0.84 | locus YDL134C, strain PPH21, hits give low values 0.807 | locus YDL192W, strain arf1, hits give low values 0.912 | locus YDR101C, strain arx1, hits give low values 0.881 | locus YDR162C, strain NBP2, hits give low values 0.642 | locus YDR318W, strain mcm21, hits give low values 0.819 | locus YDR392W, strain spt3, hits give low values 0.476 | locus YDR502C, strain sam2, hits give low values 0.799 | locus YEL061C, strain CIN8, hits give low values 0.855 | locus YER155C, strain BEM2, hits give low values 0.585 | locus YER167W, strain BCK2, hits give low values 0.807 | locus YGL078C, strain dbp3, hits give low values 0.916 | locus YGL086W, strain mad1, hits give low values 0.867 | locus YGL248W, strain PDE1, hits give low values 0.788 | locus YGR078C, strain PAC10, hits give low values 0.708 | locus YGR135W, strain pre9, hits give low values 0.739 | locus YGR229C, strain SMI1, hits give low values 0.651 | locus YGR252W, strain gcn5, hits give low values 0.705 | locus YHR030C, strain SLT2, hits give low values 0.911 | locus YHR079C, strain IRE1 (second series), hits give low values 0.816 | locus YHR129C, strain ARP1, hits give low values 0.837 | locus YIL066C, strain RNR3, hits give low values 0.722 | locus YJL095W, strain BCK1, hits give low values 0.665 | locus YJL129C, strain trk1, hits give low values 0.843 | locus YJL134W, strain LCB3, hits give low values 0.892 | locus YJL187C, strain SWE1 (second series), hits give low values 0.839
inactive: locus YAL021C, strain ccr4, hits give low values 0.964 | locus YAL026C, strain drs2, hits give low values 0.982 | locus YAL030W, strain snc1, hits give low values 0.983 | locus YBL061C, strain skt5, hits give low values 0.977 | locus YBR009C, strain hhf1, hits give low values 0.991 | locus YBR021W, strain FUR4, hits give low values 0.91 | locus YBR023C, strain chs3, hits give low values 0.978 | locus YBR171W, strain sec66, hits give low values 0.963 | locus YBR229C, strain ROT2, hits give low values 0.953 | locus YBR231C, strain swc5, hits give low values 0.977 | locus YBR279W, strain paf1, hits give low values 0.986 | locus YCL011C, strain gbp2, hits give low values 0.936 | locus YCL016C, strain dcc1, hits give low values 0.984 | locus YCL061C, strain MRC1, hits give low values 0.999 | locus YCL069W, strain vba3, hits give low values 0.975 | locus YCR088W, strain abp1, hits give low values 0.974 | locus YDL005C, strain med2, hits give low values 0.967 | locus YDL040C, strain nat1, hits give low values 0.99 | locus YDL185W, strain tfp1, hits give low values 0.959 | locus YDR001C, strain nth1, hits give low values 0.991 | locus YDR069C, strain doa4, hits give low values 0.966 | locus YDR137W, strain rgp1, hits give low values 0.854 | locus YDR150W, strain NUM1, hits give low values 0.964 | locus YDR159W, strain sac3, hits give low values 0.989 | locus YDR195W, strain ref2 1.04 | locus YDR297W, strain sur2, hits give low values 0.979 | locus YDR334W, strain swr1, hits give low values 0.98 | locus YDR335W, strain msn5, hits give low values 0.973 | locus YDR388W, hits give low values 0.975 | locus YEL003W, strain gim4, hits give low values 0.951 | locus YEL037C, strain rad23, hits give low values 0.979 | locus YEL061C, strain CIN8 (second series), hits give low values 0.98 | locus YER015W, strain faa2, hits give low values 0.991 | locus YER016W, strain bim1, hits give low values 0.99 | locus YER110C, hits give low values 0.967 | locus YER111C, strain swi4, hits give low values 0.964 | locus YER155C, strain BEM2 (second series), hits give low values 0.9 | locus YFR010W, strain ubp6, hits give low values 0.974 | locus YGL167C, strain pmr1, hits give low values 0.991 | locus YGL173C, strain kem1, hits give low values 0.979 | locus YGL227W, strain vid30, hits give low values 0.974 | locus YGL240W, strain doc1, hits give low values 0.969 | locus YGL253W, strain hxk2, hits give low values 0.981 | locus YHR013C, strain ard1, hits give low values 0.849 | locus YHR027C, strain rpn1, hits give low values 0.989 | locus YHR094C, strain hxt1, hits give low values 0.961 | locus YHR142W, strain chs7, hits give low values 0.884 | locus YHR200W, strain rpn10, hits give low values 0.977 | locus YIL073C, strain SPO22, hits give low values 0.739 | locus YIL125W, strain kgd1, hits give low values 0.97 | locus YIR030C, strain dcg1, hits give low values 0.945 | locus YJL092W, strain hpr5, hits give low values 0.965 | locus YJL095W, strain BCK1 (second series), hits give low values 0.985 | locus YJL115W, strain asf1, hits give low values 0.991 | locus YJL154C, strain vps35, hits give low values 0.984 | locus YJL164C, strain tpk1, hits give low values 0.945 | locus YJL166W, strain qcr8, hits give low values 0.909 | locus YJL168C, strain set2, hits give low values 0.979 | locus YJL187C, strain SWE1, hits give low values 0.978
